GLP-1R agonist: qHTS of GLP-1 Receptor Agonists | HEK293 GLP-1R CRE-luciferase, luminescence, 4-6 h; cells express a hypersensitive GLP-1R form | Potency, µM (titrated, usually from 45.6 µM), actives largely listed as activators | actives 0.007% (n = 380,000)
Target sequence (P43220 whole entry, looked up): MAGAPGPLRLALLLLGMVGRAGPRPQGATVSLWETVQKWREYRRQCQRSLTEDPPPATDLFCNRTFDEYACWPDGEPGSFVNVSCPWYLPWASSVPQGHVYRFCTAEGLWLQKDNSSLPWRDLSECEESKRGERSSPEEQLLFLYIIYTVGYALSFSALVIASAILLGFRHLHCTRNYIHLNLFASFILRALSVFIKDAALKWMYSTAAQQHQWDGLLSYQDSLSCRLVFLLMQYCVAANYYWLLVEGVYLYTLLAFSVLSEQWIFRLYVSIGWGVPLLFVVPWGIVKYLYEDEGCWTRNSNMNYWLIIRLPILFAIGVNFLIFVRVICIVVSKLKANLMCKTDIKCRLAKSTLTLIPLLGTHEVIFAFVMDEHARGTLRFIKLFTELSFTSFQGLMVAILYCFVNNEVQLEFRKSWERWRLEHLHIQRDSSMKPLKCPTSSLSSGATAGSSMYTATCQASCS
uPA generation: qHTS for Inhibitors of Cell Surface uPA Generation; Potency, µM (highest dose often 38.3 µM), most hits filed as inhibitors; cell surface uPA generation assay, qHTS; actives 0.31% (n = 330,000); active = well fitted inhibition curve with a large enough effect; inconclusive = small, poorly fitted or top-dose-only effect; inactive = no such curve, though single readings can be large or run the other way; tested in mouse RAW 264.7 cells; note: nearly all actives have a fitted effect of over 55% in size
CCT modulator: High-Throughput Screening for Modulators of Cytosolic Chaperonin Activity; purified chaperonin ATPase assay, HTRF ADP detection, 30 min; AID 651819, 2012; actives 0.3% (n = 360,000); activity change, % (concentration not given with the values), hits read low; in the data active = activity change below about -30%
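ATPase activity: ADP formed was measured by HTRF Transcreener (665/615 nm ratio) after 30 min at 37 deg C with 10 uM ATP. Compounds screened at one 76 uM concentration against 40 or 20 nM TRiC in Tris pH 7.4/KCl/MgCl2/DTT buffer.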
MmCpn inh: Inhibitors of TCP-1 ring complex (TRiC) of Methanococcus maripaludis (MmCpn): qHTS | Chaperonin Mm-Cpn (Methanococcus maripaludis) | purified Mm-Cpn ATPase, ADP Transcreener TR-FRET | Potency, µM (doses to about 76.9 µM), usual class: inhibitors | actives 0.031% (n = 330,000); note: nearly all actives have a fitted effect of over 80% in size
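Reaction buffer contained 30 mM Tris pH 7.4, 100 mM KCl, 5 mM MgCl2 and 1 mM DTT. Mm-CPN (25 nM final) hydrolysed 10 uM ATP over 30 min at 37°C; ADP was read by HTRF.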
GLP1R cytotox: qHTS of GLP-1 Receptor Inverse Agonists: Cytotox Screen. HEK293 cAMP-luciferase reporter cells, luminescence, 24 h. Potency, µM (titrated, usually from 38.3 µM), hits mostly inhibitors. actives 0.13% (n = 410,000). AID 624418, 2012;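 note: loss of luciferase light is scored as toxicity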
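MLSMR compounds, 24 hr on cells at 37 deg C/5% CO2; luminescence after luciferase reagent (12 min RT). Inhibition counted as the undesired cytotoxic outcome.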
GLP-1R inv ag: qHTS of GLP-1 Receptor Inverse Agonists (Inhibition Mode); HEK293 GLP-1R CRE-luciferase, luminescence, 24 h; GLP-1R form is constitutively active; actives 1.6% (n = 410,000); Potency, µM (titrated, usually from 38.3 µM), usual class: inhibitors; note: nearly all actives have a fitted effect of over 55% in size
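HEK293 cells stably co-expressing a cAMP-responsive luciferase reporter and constitutively active GLP-1R were seeded, incubated 12 h, then exposed to compounds for 24 h at 37 C. Luminescence was read 12 min after detection reagent; inverse agonists lower signal.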
Numbers stand for hits; – = inactive; ? = inconclusive; · = no result given. Rows were chosen to be rich in hits. Some 2.2% of all compounds tested hit in one or more screens of this group. Unless noted, calls come from the whole dose curve; as a rule, active = well fitted curve in the direction sought with a large enough effect; inconclusive = small, poorly fitted or top-dose-only effect, or another doubt; inactive = no such curve, though single readings can be large; an effect the other way counts as inactive or inconclusive.

SMILES	GLP-1R agonist	uPA generation	CCT modulator	MmCpn inh	GLP1R cytotox	GLP-1R inv ag
COc1ccc(NS(=O)(=O)c2cccc(C(=O)NCC3(N4CCCCC4)CCCCC3)c2)cc1	–	–	–	–	–	–
CCN(CC)S(=O)(=O)c1ccc2c(c1)nc(CCC(=O)O)n2CC	–	–	–	–	–	–
CCC1=Nc2cc(C(=O)NCc3ccco3)ccc2Sc2ccccc21	–	3.16µM	–	–	?	?
Cc1ccccc1CS(=O)(=O)Cc1ccc(C(=O)NCCc2ccc(Cl)cc2)o1	·	·	·	·	–	?
Cc1ccc(C(C)C)cc1OCC(=O)NNC(=O)Nc1ccccc1	–	–	–	–	–	6.3µM
O=C(Nc1ccc2c(c1)OCO2)c1cc(C2CCCCN2C(=O)c2ccc(Cl)cc2)on1 (centres undefined)	–	·	–	·	–	?
CN(Cc1ccccc1)CC(O)COc1ccc(CNCc2cccnc2)cc1 (centres undefined)	–	?	–	–	–	?
COc1ccc(C(=O)Nc2ccc(OCC(F)(F)C(F)F)c(C(F)(F)F)c2)cc1OC	–	–	–	–	–	4µM
CCCn1c(N2CCN(Cc3ccc(Cl)cc3)CC2)nc2ccccc21	–	–	–	–	?	11µM
COc1ccc(OC)c(CCNC(=O)c2nc(-c3ccc(Cl)cc3)n3c2CCCCC3)c1	·	·	·	·	–	?
O=C(c1cc(-c2ccccc2Cl)nc2ccccc12)N1CCC1	–	–	–	–	–	–
CC(=O)c1cc2c(cc1NC(=O)c1cnn(-c3ccc(C)cc3)c1-n1cccc1)OCO2	·	·	·	·	–	–
CN1CCc2c(n(CC(O)CNCc3ccccc3)c3ccccc23)C1=O (centres undefined)	–	–	–	–	–	?
CN1CCCC1CCNc1ccc2sc3ccccc3c(=O)c2c1 (centres undefined)	–	?	–	·	?	14µM
CCOc1ccc(NS(=O)(=O)c2cccc(C(=O)NCC3(N(C)C)CCCCC3)c2)cc1	–	–	–	–	–	10µM
CCC(C(=O)Nc1ccccc1)c1ccccc1 (centres undefined)	–	–	–	–	–	?
CCc1ccc(CNC(=O)c2ccc3c(c2)c(C)c(C)n3Cc2ccccc2)cc1	·	·	·	·	–	10µM
CCOC(=O)c1nnn(-c2nonc2N)c1COc1cc(C)c(Cl)c(C)c1	–	–	–	–	–	8.9µM
CCOc1cc(CNc2ccc3c(c2)OCCO3)cc(Br)c1OCC	–	–	–	–	–	2.2µM
C/C(Cl)=C\Cn1c(O)c(N=NC(N)=S)c2ccccc21	?	–	–	–	1.58µM	?
CNc1ccccc1C(C)(C)c1cc(-c2ccco2)n[nH]1	–	–	–	–	–	7.9µM
CCCCN(CC)CCCNC(=O)CCN1N=C(c2ccc(OC)cc2)CCC1=O	·	·	·	·	–	–
COc1ccc(CCNc2nc(SCc3ccccc3Cl)nc3ccccc23)cc1OC	·	·	·	·	–	–
CC(C)(C)OC(=O)CC12CCCCC1NC(=O)O2 (centres undefined)	–	–	-49	–	–	–
COc1cc(C2NC(=O)c3ccccc3O2)cc(OC)c1OC (centres undefined)	–	–	–	–	–	–
SMILES	GLP-1R agonist	uPA generation	CCT modulator	MmCpn inh	GLP1R cytotox	GLP-1R inv ag
CCc1ccc(NC(=O)NCCc2c(C)nn(C)c2C)cc1	·	·	·	·	–	–
COc1cc(/C=C/C(=O)OCC(=O)Nc2ccc3c(c2)OCCO3)ccc1O	–	–	–	–	–	–
O=C(CN1C(=O)C2(SCC(=O)N2c2ccccc2)c2ccccc21)NCc1ccccc1Cl (centres undefined)	–	·	·	·	–	–
Cc1cc2oc(C(=O)Nc3ccc(S(=O)(=O)N(C)c4ccccc4)cc3)cc(=O)c2cc1C	·	·	·	·	–	–
Cc1cc(C)c(NC(=O)CN(C)CC(=O)N(C)CC(=O)Nc2c(Cl)cccc2Cl)c(C)c1	–	–	-57	–	–	–
CC(C)n1c(SCC(=O)c2ccc(F)cc2)nc2c(sc3ccccc32)c1=O	·	·	·	·	–	–
COc1cccc(NC(=O)COC(=O)c2c3c(nc4ccccc24)CCC(C)C3)c1 (centres undefined)	–	·	–	–	?	5µM
Cc1cccc(N2CCN(C(c3ccccc3)c3nnc(-c4ccccc4Cl)o3)CC2)c1C (centres undefined)	·	·	·	·	–	?
COc1cccc(CNC(=O)CCC2CCCN(Cc3cc4ccccc4o3)C2)c1 (centres undefined)	–	–	–	–	–	11µM
CCCOc1ccc(CCc2n[nH]c(=S)n2Cc2ccccc2)cc1	–	–	–	–	–	8.9µM
O=C(Nc1nc2ccccc2s1)NC1CCCCC1	–	7.9µM	–	–	–	?
COc1ccc(OC)c(NC(=S)NCCC(c2ccccc2)c2ccccc2)c1	–	–	–	·	–	8.91µM
Cn1c(CN2CCCCC2)nc2cc(NC(=O)c3ccc(Cl)cc3)ccc21	–	·	-47.6	–	–	?
COc1cc(OC)cc(C(=O)Oc2c(CN3CCOCC3)cc(Cl)c3cccnc23)c1	–	–	–	–	?	10µM
CC(C)(C)OC(=O)[C@H](Cc1ccccc1)NC(=O)c1nc[nH]c1C(=O)N1CCN(C(=O)OC(C)(C)C)CC1	–	–	–	–	–	4.5µM
C=CCOc1c(Cl)cc(CNc2ccc(C)c(Cl)c2)cc1OC	·	·	·	–	·	·
Cc1cc(Cl)ccc1NC(=O)CCS(=O)(=O)c1ccc2c(c1)CC(C)N2C(=O)C1CC1 (centres undefined)	·	·	·	·	–	–
COc1cccc(NC(=O)N2CCc3nc(NCc4cccc(Oc5ccccc5)c4)ncc3C2)c1	–	·	–	·	–	10µM
CCCCN(CCCC)CCNC(=O)c1cn(CC)c2ccc(S(=O)(=O)N3CCCC3)cc2c1=O	–	–	-81.6	–	–	–
Cc1ccc(C(=O)N2CCN(Cc3ccc4c(c3)OCO4)CC2)c(Cl)c1	–	–	–	–	–	6.3µM
COc1cc(Cn2c(=O)sc3ccccc32)ccc1OCCC(C)C	·	·	·	·	–	10µM
CCN(CC)C(=O)CSc1nc2ccccc2c(=O)n1CC1CCCCC1	–	–	–	–	–	5.6µM
CCN(Cc1ccc(C#CCCO)cc1)CC1CCCN(CCc2cccc(F)c2)C1 (centres undefined)	–	–	–	–	–	10µM

Screening data as filed in PubChem BioAssay.
